Laboratory results from PubChem BioAssay AID1578 (Sanford-Burnham Center for Chemical Genomics, 2009).
About 3,000 (1%) of roughly 290,000 compounds were called active. This excerpt belongs to a sample that is enriched for actives. A number with no mark means an inactive call. No stated cut-off is given here; in the data, active means inhibition mostly above about 36% (no sharp cut-off); inactive means mostly below about 34%.

test: NOD1 signaling inhibitors, primary screen, cell-based, luminescence, uHTS (AID 1578); conditions: NOD1-driven NF-kB luciferase reporter cells, at 4 µM, active compounds read high;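 further: HEK-293T reporter cells stimulated with the NOD1 agonist gamma-tri-DAP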

SMILES	inhibition
CS(=O)(=O)c1ccc(S(=O)CC(=O)Oc2ccc(Cl)cc2)c([N+](=O)[O-])c1 (centres undefined)	47.4% (active)
Cc1ccc2c(c1)c1c(n2CC(O)Cn2ccnc2C)C(=O)CCC1 (centres undefined)	-18.6%
Cc1ccccc1N1CCN(C2CCCN(C(=O)c3noc4c3CCCC4)C2)CC1 (centres undefined)	6.2%
Cc1ccc2nc(-c3ccc(O)c(O)c3)cn2c1	-18.6%
CCC1CCCCN1S(=O)(=O)c1ccc(NC(=O)c2cccnc2)cc1 (centres undefined)	30.5%
O=C(C1CCN(c2ccc(N3CCOCC3)nn2)CC1)N1CCN(c2ccc(F)cc2)CC1	-18.2%
COc1ccccc1/C=C/CN1CC(C)OC(C)C1 (centres undefined)	-19.9%
O=C(O)c1ccc(Cl)cc1NC(=O)C1CCCO1 (centres undefined)	-22%
CCC(C)(C)NC(=O)c1cc(S(=O)(=O)N2CCc3ccccc32)cn1C	14.8%
CCOc1ccc(NS(=O)(=O)c2ccc(NS(=O)(=O)c3cccs3)cc2)cc1	-17.3%
CCOCCc1nnc(NC(=O)C(C)Oc2ccccc2)s1 (centres undefined)	-60.4%
CNc1ccccc1C(C)(C)c1cc(-c2cccc(OC)c2)no1	53.1% (active)
COc1cc(/C=C(\C#N)C(N)=O)ccc1OS(=O)(=O)c1ccc(C)cc1	14.7%
Cc1ccc2[nH]c3c(c2c1)CCCC3C(N)=O (centres undefined)	-44.3%
CCOc1cc(Br)cc(/C=C2\SC(=Nc3ccccc3)NC2=O)c1O	-86.1%
Cc1cc(C(=O)CSc2nncn2C)c(C)n1-c1ccccc1	-35.2%
C(=N\Nc1ccc2ccccc2n1)/c1ccc2c(c1)OCCO2	71.8% (active)
COc1cc2ccccc2cc1C(=O)Nc1ccc(N2CCN(C(=O)C(C)C)CC2)cc1	17.8%
Cn1cc(C(=O)NCc2cccs2)c(=O)c2cc(S(=O)(=O)N3CCCC3)ccc21	53%
COc1ccc(-c2ncccc2OC(=O)C23CC4CC(CC(C4)C2)C3)cc1OC	-13.7%
COc1ccc(CCNC(=S)NC(=O)c2cccc(Cl)c2)cc1OC	-2.1%
CC1=CC(C)(C)N(C(=O)CN2C(=O)CCC2=O)c2ccc(C)cc21	-11.3%
CCOC(=O)/C(C#N)=C\c1cccnc1	-19.2%
CC(C)(C)c1cc(C(c2cccnc2)N2CCN(CCO)CC2)cc(C(C)(C)C)c1O (centres undefined)	67.2% (active)
CC(C)(C)c1ccc(/C=N/Nc2cccc(C(=O)O)c2)cc1	-13.1%

SMILES	inhibition
CCc1nc(C(N)=O)c2[nH]c(=O)n(-c3ccccc3F)c2n1	-17%
Oc1c(N=Nc2ccc(F)cc2)ccc2ccccc12	-69.9%
COc1ccc(/C=C2\N=C(SC)N(c3ccccc3OC)C2=O)cc1	53.5% (active)
CCC(=O)NC(=S)Nc1cccc(Cl)c1N1CCCC1	55.9% (active)
CCCCc1nc(NCCO)c(C#N)c2c1CCCC2	-8.5%
CCN1C=CC(=C2C(=O)c3ccccc3C2=O)C=C1	90.4% (active)
Cc1cc(C)n(C(=O)/C(C#N)=N\Nc2ccccc2[N+](=O)[O-])n1	-30.2%
C=CCN=C(NC#N)SCC(=O)NC(C)(C)C	1.5%
CCOCC(=O)Nc1c(C(=O)N2CCN(c3ncccn3)CC2)oc2ccccc12	-37.9%
Cc1cc(C)nc(Nc2cccc(Cl)c2)n1	-14.1%
CCc1ccc(N(CC(=O)N2CCN(Cc3ccccc3)CC2)S(C)(=O)=O)cc1	-32.3%
C=CCc1cccc(/C=N/NC(=O)C(=O)Nc2ccc(C)cc2)c1O	-24.6%
Cc1ccc(C2=Nn3c(COc4ccc(Cl)cc4)nnc3SC2CC(=O)O)cc1 (centres undefined)	3.6%
O=C(O)Cc1sc(-c2ccccc2)nc1-c1ccccc1	-9.7%
CCOC(=O)Cn1c(C)c(Br)c(COC)c(C#N)c1=O	-13.2%
COc1ccc(N2CCN(C(=O)c3ccc(CNS(=O)(=O)c4cc(C)ccc4C)cc3)CC2)cc1	-18.8%
Cc1ccc(C(=O)N(CC(=O)NC2CCCCC2)c2ccccc2F)s1	-27%
O=C(c1cccs1)N1CCC(C(=O)N2CCN(Cc3ccc4c(c3)OCO4)CC2)CC1	-24.9%
COc1ccc(-n2c(Cn3nnc4ccccc43)n[nH]c2=S)cc1	12%
CCn1c(C)cc(/C=C2\NC(=O)N(CC(=O)Nc3cccc(C)c3)C2=O)c1C	9.5%
COc1ccc(CCn2ccc(O)c(Cc3ccc(Cl)cc3)c2=O)cc1OC	3.1%
CC(C)(C)NC(=O)C(c1ccccc1)N(Cc1ccco1)C(=O)c1csnn1 (centres undefined)	-0.4%
N#CCS(=O)(=O)c1ccccc1	-5.7%
CCC(C)NC(=O)Cn1cc2c(n1)CCC(C)C2 (centres undefined)	7.9%
CSc1ccc(/C=N/NC(=O)CNc2ccc3ccccc3c2)cc1	-16.8%

SMILES	inhibition
CCOC(=O)c1c(-c2ccc(C)o2)csc1NC(=O)CN1CCOCC1	14.9%
CCc1ccc2c(c1)C1(NN=C(c3ccc(C)cc3)S1)C(=O)N2 (centres undefined)	15.2%
Cc1ccc(C(=O)N2CCCC(N3CCN(c4cccc(C(F)(F)F)c4)CC3)C2)s1 (centres undefined)	-29.8%
CCn1c(Cl)c(C=O)s/c1=N\S(=O)(=O)c1ccccc1	34% (active)
CCOC(=O)c1c(NC(=O)C(=O)N/N=C/c2ccc(O)c(OC)c2)sc2c1CCCCC2	81.2% (active)
O=c1c2c3c(sc2nc2n1CCC2)CCCCC3	-41%
COc1ccc(C(=O)Nc2cc(C)nn2-c2nc3ccccc3[nH]2)c(OC)c1	98.7% (active)
[O-]/[N+](=C/c1ccc(F)cc1)c1ccc(Cl)cc1	-85.9%
CN(C)C=NC(=O)c1cc(C(=O)c2ccccc2Cl)c[nH]1	-1.9%
COc1ccc(C(=O)N(CCc2ccccc2)Cc2ccccc2)c(OC)n1	-5.7%
Cc1cc(C(=O)CSc2nnc(-c3ccccc3F)o2)c(C)n1Cc1cccs1	58.1% (active)
O=C(O)c1[nH]c2ccccc2c1C(c1cc(Br)ccc1O)c1c(C(=O)O)[nH]c2ccccc12	76.6% (active)
CCc1nc(CN2CCN(c3ccc(C(F)(F)F)cn3)CC2)c(C)[nH]1	-4.8%
Oc1ccc2oc3c(c2c1/C=N/n1cnnc1)CCCC3	59.5% (active)
NNc1nc(C(F)(F)F)nc2ccccc12	-7.9%
Cc1ccc(-c2cn(-c3ccccc3)c(=S)[nH]2)cc1C	23.4% (active)
COc1ccc(NC(=O)C(NC(=O)c2ccc(=O)[nH]c2)c2ccccc2)cc1 (centres undefined)	-7.3%
COc1ccccc1N(C(=O)c1ccco1)C(C(=O)NC1CCCC1)c1ccc(N2CCOCC2)cc1 (centres undefined)	37.6%
O=C(NCc1ccco1)C(c1ccccc1F)N(CC1CCCO1)C(=O)Cn1nnc2ccccc21 (centres undefined)	-7%
COC(=O)c1ccc(/C=N/NC(=O)c2ccc3nc[nH]c3c2)cc1	-10.6%
CC(=O)c1ccc(N2CCN(S(=O)(=O)c3ccc4c5c3CC(=O)N5CC(C)S4)CC2)cc1 (centres undefined)	-20.1%
O=C(O)c1cccc(CN2C(=O)S/C(=C/c3cccc([N+](=O)[O-])c3)C2=O)c1	1.5%
CC(=O)Nc1nc2c(ccc3ccccc32)s1	-38%
Cc1ccc(C)c(N2CCN(C(=O)c3ccc4nc(-c5ccco5)c(-c5ccco5)nc4c3)CC2)c1	-1.9%
O=C(/C=C/c1ccccc1Cl)NCCc1ccc(F)cc1	-61.3%

SMILES	inhibition
O=C(Cn1c(=O)oc2cc(S(=O)(=O)N3CCCC3)ccc21)Nc1cccc(C(F)(F)F)c1	58% (active)
O=C(NCc1cccnc1)c1ccc2c(c1)C(=O)N(Cc1ccccc1)C2=O	-4.4%
CCCc1nc(NCCO)c(C#N)c2c1CCCC2	17.9%
Cc1cc(C)c(Nc2cc(S(=O)(=O)O)c(N)c3c2C(=O)c2ccccc2C3=O)c(C)c1	69.6% (active)
Fc1ccc2c(c1)C(c1ccncc1)=NNC(c1ccccc1)=N2	16%
CCN(CC)c1ccc(NC(=O)CN2C(=O)CC(C)(C)S(=O)(=O)c3ccccc32)c(C)c1	-6.7%
Cc1ccc(S(=O)(=O)/N=C(/c2ccccc2)N2CCOCC2)cc1	7.1%
Cc1ccc(C(=O)COC(=O)CN2C(=O)C3C4CC(C(Br)C4Br)C3C2=O)cc1 (centres undefined)	-29.5%
C[C@@H]1ON(C2CCCCC2)[C@H]2c3nc4ccccc4n3C[C@@H]12	-10.2%
CCN(CC)CC(=O)NCc1cc(-c2ccc(OC)cc2)no1	-8.1%
CCOc1ccc(C(=O)COC(=O)CC)cc1	-16%
COc1cccc(NC(C)C(=O)N2CC(C)OC(C)C2)c1 (centres undefined)	-26.3%
CCNC(=S)Nc1ccc(N(c2ccccc2)C(C)C)cc1	-9.8%
COCCn1c(C)cc(C(=O)CSc2nc(C)c(C)c(C)n2)c1C	-5.4%
O=C(CS(=O)(=O)c1cn(CC(=O)N2CCCC2)c2ccccc12)Nc1ccccc1	-8.1%
Cc1ccc(C2(CC(=O)O)CCOC(C)(C)C2)cc1 (centres undefined)	5.4%
Cc1noc(C)c1S(=O)(=O)N1CCCC(C(=O)c2cccc(OC(C)C)c2)C1 (centres undefined)	4.9%
Cn1ccs/c1=N\C(=O)Nc1cccc(Cl)c1	110% (active)
CCn1nc(C)cc1-c1nnc(Sc2ncc([N+](=O)[O-])s2)n1C	35.4% (active)
COc1ccc(N/N=C(/N=Nc2nc(C)cc(=O)[nH]2)c2ccccc2)cc1	11.2%
O=C(O)c1ccc(NC2=C(n3nnc4ccccc43)C(=O)c3ccccc3C2=O)cc1	-3.8%
CS(=O)(=O)N(CCC#N)Cc1ccc(/C=C2\C(=O)Nc3ccccc32)o1	57.1% (active)
Cc1ccc2sc(N(CCN(C)C)C(=O)c3ccc(S(=O)(=O)N4CC(C)OC(C)C4)cc3)nc2c1C (centres undefined)	-6.4%
CCc1c(C)c(C#N)c2nc3ccccc3n2c1Cl	62.6%
